For experiment [1], the target named is Alpha-galactosidase A (Homo sapiens) (UniProt P06280). Nature of the experiment: Counterscreen for Glucocerebrosidase Inhibitors: qHTS Assay for Human alpha-Galactosidase at pH 4.5 (AID 992). Further: 0% is about no effect. The method, boiled down:
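Citrate buffer pH 4.5, Tween-20 0.005%. Enzyme 2 nM, substrate 80 uM, 20 min RT. Stop pH 10. Fluorescence Ex 365/Em 440. AC50 by Hill fit.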
For orientation: Counterscreens check selectivity or assay interference.

Experiment [2] deals with alpha-glucosidase (Oryza sativa, rice) (UniProt Q653V4). Nature of the experiment: Counterscreen for Glucocerebrosidase Inhibitors: qHTS Assay for Rice alpha-Glucosidase at pH 5.0 (AID 997).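 Further: 0% = full activity with enzyme and -100% = basal without enzyme.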 In short, it runs like this: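 Endpoint fluorogenic assay at pH 5.0: compounds (0.7 nM to 77 uM) titrated against 4 nM rice enzyme and 400 uM 4-MU-alpha-glucoside for 20 min at room temperature; NaOH/glycine stop, read ex 365/em 440 nm, Hill-fitted AC50.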

Experiment [3] is described as follows: Validation of Assay for Modulators of Lamin A Splicing (AID 1459; active means well fitted curve in the direction sought with a large enough effect in the signal ratio; the % refers to the signal ratio;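 further: cells exposed to compound for two days before reading; 0% is about no effect; ratio rise marks activators and ratio drop marks inhibitors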). The method, boiled down: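 Splicing correction read as GFP (500-530 nm) over DsRed2 (575-640 nm) object intensity after 48 h compound exposure of reporter HeLa S3 clones (600 cells/well, 2% FBS medium); ancitabine and cycloheximide titrations, 0.5% DMSO as vehicle.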
The nature of experiment [4]: qHTS Assay for Lipid Storage Modulators (AID 1519; calls by dose curve; on activity change, negative = inhibition: on the % scale 0 is the no-effect control and ±100 the full control effect). The note with it: Drosophila S3 cells, BODIPY lipid droplet/cell ratio, laser cytometry, cells loaded with oleic acid. The method, boiled down: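 Cells seeded at 5,000 per well were treated with compounds over a concentration series and loaded with oleic acid (400 uM, as added). Lipid droplet fluorescence (488 nm excitation, 500-530 nm channel) was read by laser-scanning cytometry and normalized to 20 uM Triacsin C.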
A general note: In qHTS, concentration-response curves come from the screen itself.

The target of experiment [5] is DNA repair nuclease/redox regulator APEX1 (Homo sapiens) (UniProt P27695). Nature of the experiment: qHTS Validation Assay for Inhibitors of the Human Apurinic/apyrimidinic Endonuclease 1 (APE1) (AID 1705;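 further: TAMRA fluorescence gain over two minutes as APE1 cuts a quenched THF abasic duplex; on the % scale 0 is the no-effect control and ±100 the full control effect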). The method, boiled down: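 Activity read as rising fluorescence (598 nm emission, 525 nm excitation) from incision of a TAMRA/BHQ-2 duplex carrying a THF abasic site (50 nM). Compound and enzyme sat 15 min at RT before substrate start; signal change between first and third 60-s reads.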
Sequence of DNA repair nuclease/redox regulator APEX1 (Homo sapiens) (P27695 whole entry, looked up): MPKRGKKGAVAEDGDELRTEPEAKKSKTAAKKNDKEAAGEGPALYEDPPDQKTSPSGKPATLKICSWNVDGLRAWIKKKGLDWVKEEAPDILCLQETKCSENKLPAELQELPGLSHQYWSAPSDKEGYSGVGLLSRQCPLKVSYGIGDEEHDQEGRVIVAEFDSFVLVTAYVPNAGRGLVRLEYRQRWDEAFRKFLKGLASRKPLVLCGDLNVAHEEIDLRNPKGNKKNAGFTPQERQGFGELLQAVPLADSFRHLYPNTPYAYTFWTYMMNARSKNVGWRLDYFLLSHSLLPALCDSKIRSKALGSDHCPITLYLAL

A short description of experiment [6]: Counterscreen for APE1 Inhibitors: Fluorescent Dye Displacement Validation Assay (AID 1707).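 Further: plate controls were ThO with dsDNA and no compound for no effect and ThO without dsDNA for full effect.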 The method, boiled down: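 Signal: ThO fluorescence (ex 480 nm/em 540 nm) on binding 50 nM dsDNA; displacement by test compound reduces it. Conditions: 250 nM dye, 50 mM Tris-HCl pH7.5, 2 mM MgCl2, 50mM NaCl, 0.01% Tween-20.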
Experiment [7] deals with Endonuclease 4 (Escherichia coli (strain K12)) (UniProt P0A6C1). Nature of the experiment: Counterscreen for APE1 Inhibitors: qHTS Validation Assay for Inhibitors of Endonuclease IV (AID 1708). Further: on the % scale 0 is the no-effect control and ±100 the full control effect. The method, boiled down:
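Measured as reaction progress, the fluorescence gain between first and third kinetic reads after adding 50 nM TAMRA/BHQ-2 THF duplex to 2 nM enzyme preincubated 15 min with compound; 2 mM MgCl2, pH 7.5.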

The nature of experiment [8]: qHTS for differential inhibitors of proliferation of Plasmodium falciparum line 7G8 (AID 1815).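 Further: parasite growth measured after three days of incubation.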 Further: potency means the concentration at half of the fitted maximal effect.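 On activity change, negative = inhibition: plate controls were vehicle wells for no effect and reference inhibitor wells for full effect.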
Experiment [9] can be described thus: Cell Viability - LYMP2-012 (AID 982).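 Further: cellular ATP by luciferase luminescence where a drop means cytotoxicity; cells exposed to compound for one day before reading; 0% = DMSO only and full loss = 92 µM tetraoctylammonium bromide; nearly all actives have a fitted effect of over 55% in size.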
The nature of experiment [10]: Cell Viability - LYMP2-022 (AID 987).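 Further: 0% = DMSO alone and full effect = tetraoctylammonium bromide at 92 µM; nearly all actives have a fitted effect of over 55% in size.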 The method, boiled down: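 In this qHTS cytotoxicity screen, compound titrations were incubated 24 hr at 37 C with human lymphoblastoid cells in complete medium. Luciferase-based ATP luminescence provided the viability signal.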
A short description of experiment [11]: Cell Viability - LYMP1-002 - Assay at 24 hr (AID 993). Further: on the % scale 0 is the no-effect control and ±100 the full control effect. In short, it runs like this: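 Viability was judged from intracellular ATP using a luciferase read-out, following a 24-hour compound incubation at 37 C of lymphoblastoid cells seeded at 2500 per well. Concentration-response data were fitted to the Hill equation for AC50.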
A short description of experiment [12]: Cell Viability - LYMP1-002 - Assay at 40 hr (AID 994).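 Further: 0% = DMSO only and full inhibition = 92 µM tetraoctylammonium bromide; nearly all actives have a fitted effect of over 60% in size.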 The method, boiled down: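 Concentration-dependent ATP loss after 40 hr treatment at 37 C defined toxicity; AC50 values were obtained by fitting the standard Hill equation.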
The mark [13] stands for this setting: measured here: cell count channel max response.
Where [14] appears, read: measured here: lipid channel max response.

From PubChem BioAssay (NCATS) come the findings set out here.

Structures are written as SMILES. Where “and” joins values, the source holds several entries; their conditions need not be identical. Equal entries are not always repeated. Records with an inconclusive call do not appear. Calls of active or inactive are those of the source. Unless noted, the call rests on the fitted dose curve; in most records, active means well fitted curve in the direction sought with a large enough effect; inconclusive means small, poorly fitted or top-dose-only effect, or another doubt; inactive means no such curve, though single readings can be large; an effect the other way counts as inactive or inconclusive.

Sequence of Alpha-galactosidase A (Homo sapiens) (P06280 whole entry, looked up): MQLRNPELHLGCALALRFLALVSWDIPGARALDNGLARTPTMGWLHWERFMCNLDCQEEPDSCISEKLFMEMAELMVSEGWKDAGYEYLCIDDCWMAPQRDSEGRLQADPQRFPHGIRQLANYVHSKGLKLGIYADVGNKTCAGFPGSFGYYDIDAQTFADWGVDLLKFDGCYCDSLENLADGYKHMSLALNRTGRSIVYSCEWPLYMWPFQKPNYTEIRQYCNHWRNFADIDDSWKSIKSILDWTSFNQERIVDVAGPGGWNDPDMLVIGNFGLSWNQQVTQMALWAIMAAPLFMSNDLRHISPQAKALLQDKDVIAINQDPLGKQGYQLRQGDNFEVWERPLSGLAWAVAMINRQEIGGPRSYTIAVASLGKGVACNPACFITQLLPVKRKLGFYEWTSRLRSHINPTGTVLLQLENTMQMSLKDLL

Take `CC1(C)NC(=O)N(c2ccc([N+](=O)[O-])c(C(F)(F)F)c2)C1=O`: the result in [1], in [2], in [3] and in [7] was inactive. Besides, in experiment [4] (at 57.5 µM (top of the series)), the activity change, negative = inhibition was -13.9% (inactive) and -13.7% (inactive). The max response in [4] (setting [13]) was -10.4% and -26.6%; in [4] (setting [14]), -19.8% and -35.1%. Also, the Potency entry in [5], in experiment [6] and in experiment [8] was “inactive” throughout.

Turning to `S=c1nc[nH]c2nc[nH]c12`, in experiment [4] (at 57.5 µM (top of the series)), the activity change, negative = inhibition is 2.17% (inactive). In addition, the max response in experiment [4] (setting [13]) was found to be 9.84%; in experiment [4] (setting [14]), 14.8%.

Regarding `Nc1nc(Cl)nc2c1ncn2[C@H]1C[C@H](O)[C@@H](CO)O1`, the activity change, negative = inhibition in [4] (at 57.5 µM (top of the series)) is -3.99% (inactive). Moreover, the max response in experiment [4] (setting [13]) was -0.0923%; in experiment [4] (setting [14]), -3.39%.

For `CCCOc1ccc2nc(NC(=O)OC)[nH]c2c1`, in experiment [4] (at 57.5 µM (top of the series)), the activity change, negative = inhibition is 5.26% (inactive). Besides, the figures for the max response in experiment [4] (setting [13]) and in experiment [4] (setting [14]) were 3.19% and 11.6%, respectively.

In the case of `C[C@H](Cc1ccc(O)c(O)c1)[C@@H](C)Cc1ccc(O)c(O)c1`, the result in experiment [1], in experiment [2], in experiment [3] and in experiment [7] was inactive. Moreover, the Potency entry in experiment [5] was “inactive”. Further, in experiment [8], the Potency was 3.98 µM (active).

As for `Cc1nc2n(c(=O)c1CCN1CCC(c3noc4cc(F)ccc34)CC1)CCCC2`, the compound was called inactive in experiment [1], in experiment [2], in [3] and in [7]. Moreover, the activity change, negative = inhibition was -3.92% (inactive) in [4] (at 25.7 µM (top of the series)) and 0.755% (inactive) in experiment [4] (at 57.5 µM (top of the series)). Also, the max response in [4] (setting [13]) is -8.38% and -35%; in experiment [4] (setting [14]), -11.2% and -35%. For the same compound, the Potency entry in experiment [5] and in experiment [6] was “inactive” each time.

For `O=C(NCC1CCCCN1)c1cc(OCC(F)(F)F)ccc1OCC(F)(F)F` (centres undefined), the compound was called inactive in [3] and in [7]. The Potency result in experiment [5] and in [6] was “inactive” in each case.

For the compound `Cc1cc(O)c2c(c1)C(=O)c1cc(O)cc(O)c1C2=O`, the Potency entry in experiment [9], in experiment [10], in experiment [11] and in experiment [12] was “inactive” each time. Further, the call in [1], in experiment [2], in experiment [3] and in [7] was inactive. Also, the activity change, negative = inhibition in experiment [4] (at 57.5 µM (top of the series)) is -0.138% (inactive) and 5.28% (inactive). Besides, the max response in experiment [4] (setting [13]) was 55.1% and -15.9%; in experiment [4] (setting [14]), 55.2% and -8.66%.

Consider `Cc1cc2c(s1)Nc1ccccc1N=C2N1CCN(C)CC1`, for which the activity change, negative = inhibition in experiment [4] (at 57.5 µM (top of the series)) is 13.5% (inactive). Further, the values for the max response in experiment [4] (setting [13]) and in experiment [4] (setting [14]) were -2.56% and 9.09%, respectively.

As to `Cc1cc2cc3c(C)cc(=O)oc3c(C)c2o1`, in experiment [4] (at 25.7 µM (top of the series)), the activity change, negative = inhibition is -0.305% (inactive). Moreover, the max response was -4.86% in experiment [4] (setting [13]) and -6.06% in experiment [4] (setting [14]).

Consider `CC1Cc2ccccc2N1NC(=O)c1ccc(Cl)c(S(N)(=O)=O)c1` (centres undefined), for which the activity change, negative = inhibition in experiment [4] (at 57.5 µM (top of the series)) was 7.15% (inactive). The max response is 9.62% in [4] (setting [13]) and 23.5% in [4] (setting [14]).

Regarding `CC1(C)C(=O)N(CCN2CCC(C(=O)c3ccc(F)cc3)CC2)c2ccccc21`, the result in experiment [1], in experiment [2] and in [3] was inactive. Moreover, the Potency entry in experiment [5] and in experiment [6] was “inactive” each time. Further, the Potency in experiment [8] was 6.31 µM (active).

Regarding `O=c1oc2cc(O)ccc2s1`, the activity change, negative = inhibition in experiment [4] (at 57.5 µM (top of the series)) was 5.97% (inactive). Further, the figures for the max response in [4] (setting [13]) and in experiment [4] (setting [14]) were 14.5% and 23.2%, respectively.

In the case of `CCOc1cc(CC(=O)N[C@@H](CC(C)C)c2ccccc2N2CCCCC2)ccc1C(=O)O`, in experiment [4] (at 25.7 µM (top of the series)), the activity change, negative = inhibition is 0.216% (inactive). Also, the max response in [4] (setting [13]) was -5.3%; in [4] (setting [14]) it was -9.52%.

With `Oc1ccc(OCc2ccccc2)cc1`, the activity change, negative = inhibition in [4] (at 25.7 µM (top of the series)) was -0.0547% (inactive). Moreover, the max response was -20% in [4] (setting [13]) and -20.9% in [4] (setting [14]).
